# Data: PubChem BioAssay AID430 (Sanford-Burnham Center for Chemical Genomics, 2006)
# Hit rate of the full screen: of about 63,000 compounds, about 1,100 (1.7%) were called active. Rule as the data show it: active = cytotoxicity above about 50%; inactive = the rest. For the sample, actives were picked, then their nearest neighbours and some compounds at random. Measured potencies and affinities stand elsewhere.
# Experiment: HPDE-C7 pancreatic duct cell viability loss – fluorescence, HTS (AID 430);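 also: cells exposed to compound for 48 hours before viability readout; 0% = vehicle and 100% = reference cytotoxic drug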
# Details: HPDE-C7 pancreatic duct cells viability, at 10 µM, stronger effect = higher value
row,SMILES,cytotoxicity
1,Cc1noc(C)c1COC(=O)c1ccc2c(c1)OCCO2,4.3% (inactive)
2,CCOc1ccc(-c2noc(=O)[nH]2)cc1,0.9% (inactive)
3,O=C(Nc1ccccc1)OCCOc1ccccc1,-17.6% (inactive)
4,COc1ccc(-n2c(Cc3cccn3C)nnc2SCC(=O)Nc2ccccc2F)cc1,-11.2% (inactive)
5,CC1(C)Cc2c(c(=S)nc(-c3ccccc3)n2CCN2CCOCC2)CO1,-21.2% (inactive)
6,COC(=O)c1ccccc1NC(=O)Cn1c(-c2nonc2N)nc2ccccc21,47% (inactive)
7,CCOc1ccc(NC(=O)CN2C(=O)COc3ccc(Cl)cc32)cc1,-2% (inactive)
8,OCc1nn2c(c1Br)NC(c1ccccc1)CC2C(F)(F)F (centres undefined),-8.4% (inactive)
9,CS(=O)(=O)c1ccc2nc(NC(=O)c3cccs3)sc2c1,-8.3% (inactive)
10,CC(=O)c1cc2c(cc1NC(=O)C1CC=CCC1C(=O)O)OCO2 (centres undefined),-5.7% (inactive)
11,CCOC(=O)c1c(C)oc2c1c(C=NC1CCS(=O)(=O)C1)c(O)c1ccccc12 (centres undefined),28.9% (inactive)
12,Cc1nn(Cc2ccc(Cl)cc2)c(C)c1NC(=O)c1cc(-c2ccc3c(c2)OCO3)on1,35.4% (inactive)
13,COc1cccc(/C(O)=C2/C(=O)C(=O)N(CCN3CCOCC3)C2c2cccnc2)c1 (centres undefined),-7.7% (inactive)
14,CC(C)(C)C1CCC2(CC1)C(C#N)=C(SCC(=O)NC1CCCCC1)NC(=O)C2C#N (centres undefined),58.7% (active)
15,c1cncc(Nc2nc(-c3ccncc3)cs2)c1,-3.1% (inactive)
16,CN(C)S(=O)(=O)c1cccc(C(=O)OCC(=O)Nc2ccccc2OC(F)F)c1,0.1% (inactive)
17,CC1CCCCN1S(=O)(=O)c1ccc(NC(=O)c2cccc(-n3cnnn3)c2)cc1 (centres undefined),30% (inactive)
18,O=C(Nc1ccccc1N1CCCC1)c1ccc(Br)o1,1.2% (inactive)
19,CCCOCCOC(=O)c1[nH]c2c(c1C)C(=O)CC(c1cc(OC)ccc1OC)C2 (centres undefined),60.7% (active)
20,Nc1ccc(N2CCCCC2)cc1N1CCCCC1,37% (inactive)
21,N#Cc1c(NCCCO)nc(-c2ccccc2)c2c1CCCC2,38.6% (inactive)
22,FC(F)(F)c1cc(-c2ccco2)nc(NCc2ccccc2)n1,9.1% (inactive)
23,C/C(NCCN1CCOCC1)=C(\C#N)C(N)=O,-5.5% (inactive)
24,COCCOC(=O)c1[nH]c2c(c1C)C(=O)CC(c1cc(OC)ccc1OC)C2 (centres undefined),16.4% (inactive)
25,COc1ccccc1C1C=C(c2ccccc2)Nc2nnnn21 (centres undefined),29.6% (inactive)

row,SMILES,cytotoxicity
1,O=C1[C@H]2[C@@H](C(=O)N1c1cc(Cl)cc(Cl)c1)[C@]1(C(=O)Nc3ccccc31)N1CCC[C@@H]21,-1.8% (inactive)
2,Cc1ccc(N2CCN(c3ccc(C)cc3)C2c2ccncc2)cc1,-18.2% (inactive)
3,O=C(c1ccc2ccccc2c1)N1CCN(c2ccc(O)cc2)CC1,50.3% (active)
4,O=C(c1ccco1)N1c2ccccc2Sc2ccccc21,4.4% (inactive)
5,O=C(c1cnn2ccccc12)N(Cc1ccco1)C1CCCC1,-3.3% (inactive)
6,COC(=O)c1ccc(CSc2nc(N)cc(N)n2)cc1,-4.4% (inactive)
7,CCCCS(=O)(=O)/C=C\C1C2C=CC(C2)C1S(=O)(=O)CCCC (centres undefined),-10.1% (inactive)
8,Cc1ccc2c(c1)c1ncnc(N3CCN(c4ccccc4)CC3)c1n2C,-1.6% (inactive)
9,CC(=O)OCC1OC(n2ccc(=O)[nH]c2=O)C(O)C1O (centres undefined),-11.3% (inactive)
10,CCCc1cc(C(N)=O)c(NC(=O)C2CCCO2)s1 (centres undefined),-5.1% (inactive)
11,CCN1CCN(C(=O)c2ccc3c(c2)N(Cc2ccc(F)cc2)C(=O)c2ccccc2S3=O)CC1 (centres undefined),-1.9% (inactive)
12,O=C(Nc1ccc(CN2CCOCC2)cc1)c1cc2ccccc2o1,-0.1% (inactive)
13,CCCC1=C(C(=O)OCC)C(c2ccccc2OC)NC(=O)N1 (centres undefined),-16.5% (inactive)
14,COc1ccc(-n2nnnc2SCC(=O)NCCc2ccc(OC)c(OC)c2)cc1,-0.4% (inactive)
15,CC(=O)C1=C(C)OC(N)=C(C#N)C1c1ccncc1 (centres undefined),-7% (inactive)
16,Cc1sc2nc3n(c(=O)c2c1C)CCCS3,3.5% (inactive)
17,O=S(=O)(c1cccc(Cl)c1Cl)N1CCCCC1,-8.6% (inactive)
18,COc1ccc(-c2cc(C(F)(F)F)n3ncc(C(=O)O)c3n2)cc1OC,2% (inactive)
19,Cc1nnc2n(Cc3ccccc3)c(=O)c3c4c(sc3n12)CN(Cc1ccccc1)CC4,11.3% (inactive)
20,CC(NS(=O)(=O)c1ccc(OCC(=O)N2CCOCC2)c(Cl)c1)c1ccccc1 (centres undefined),3.2% (inactive)
21,COCCCNC(=O)CN(Cc1ccc(Cl)cc1)S(C)(=O)=O,-2.6% (inactive)
22,Cc1ccc(NC(=O)c2ccco2)cc1C,-2.6% (inactive)
23,COc1ccc(-c2nnc(NC(=O)c3ccccc3C)o2)cc1,1.9% (inactive)
24,CN(C)c1ccc2c(c1)OC(N)=C(C#N)C2c1cccc(F)c1 (centres undefined),62.6% (active)
25,CC(C)OC(=O)CSc1nnc(-c2cnccn2)n1-c1ccc(Cl)cc1,9.2% (inactive)

row,SMILES,cytotoxicity
1,Cc1ccc(-c2noc(CCC(=O)NCCCN3CCN(c4cccc(Cl)c4)CC3)n2)cc1,-6.5% (inactive)
2,O=C1c2[nH]nc(-c3ccccc3O)c2C(c2ccccc2)N1Cc1ccco1 (centres undefined),21.9% (inactive)
3,Cc1ccc(-n2ncc(C#N)c2/N=C/N(C)C)cc1,8.6% (inactive)
4,Cc1ccc(-c2nn3c(C)nnc3s2)cc1NC(=O)c1ccc(Br)o1,-10.8% (inactive)
5,CCCCN(Cc1ccccc1)C(=O)C1CCCN(S(=O)(=O)c2cnc[nH]2)C1 (centres undefined),6% (inactive)
6,COC(=O)CSc1nnc(-c2ccc(OC)cc2OC)o1,3.4% (inactive)
7,Oc1c(/C=N/c2ncn[nH]2)ccc2ccccc12,54.2% (active)
8,CCCN(CC1CC1)C(=O)Nc1ccccc1C,-9.7% (inactive)
9,CCc1cccc(NC(=O)Cn2cccc2)c1,2.1% (inactive)
10,CC1=C(C#N)c2nc(N)c(C#N)c(C)c2/C1=C\c1ccccc1,107% (active)
11,CCOC(=O)c1[nH]c(C)c(C(=O)Nc2cc(Cl)ccc2C)c1C,60.6% (active)
12,N#CC1=C(SCC(=O)NC2CC2)NC(=O)C(C#N)C12CCCCC2 (centres undefined),-13.2% (inactive)
13,COc1ccc(OC)c(C(O)c2coc3ccc(O)c(CN4CCOCC4)c23)c1 (centres undefined),1.7% (inactive)
14,O=C(Nc1scc(-c2ccc(F)cc2)c1C(=O)O)c1ccco1,-6.9% (inactive)
15,Cc1ccc(NS(=O)(=O)c2cccc(C(=O)Nc3cc(C)on3)c2)cc1,-4.8% (inactive)
16,CCOC(=O)c1cccc(NC(=O)CSc2nnc(-c3cccnc3)n2CC)c1,-5.8% (inactive)
17,COc1ccc(C(=O)Nc2nnc(-c3ccccc3)o2)cc1OC,-9.5% (inactive)
18,CCOC(=O)N1CCC(NCCNC(=O)c2cccs2)CC1,-6.4% (inactive)
19,O=C(CCn1c(=O)oc2ccccc21)N1CCCCCC1,10.9% (inactive)
20,Cc1csc2ncc(C(=O)NCc3ccc4c(c3)OCO4)c(=O)n12,67.4% (active)
21,CCC(=O)Nc1nonc1-c1nc2ccccc2n1N(C(=O)CC)C(=O)CC,54.2% (active)
22,CCCOc1c(OC)cccc1C1CC(=O)Nc2cc(OC)c(OC)c(OC)c21 (centres undefined),10.7% (inactive)
23,CC(=O)c1cccc(S(=O)(=O)NCC(c2ccco2)N2CCCCC2)c1 (centres undefined),1% (inactive)
24,O=C(Nc1ccc2oc(-c3cccnc3)nc2c1)c1cccnc1,7.7% (inactive)
25,Oc1ccc(CNc2ccc(F)cc2)c2cccnc12,45.3% (inactive)

row,SMILES,cytotoxicity
1,Cc1cc2cc(CN(Cc3ccco3)C(=O)C3CCCCC3)c(=O)[nH]c2cc1C,-2% (inactive)
2,CCCSc1nc2c(cnn2-c2ccc(F)cc2)c(=O)[nH]1,-9.3% (inactive)
3,CCOC(=O)c1c(C)[nH]c(C(=O)Cn2c(=O)c3c(ncn3CC)n(Cc3ccccc3)c2=O)c1C,4.9% (inactive)
4,O=C1N(S(=O)(=O)c2ccccc2F)C(=O)C2(CCCC2)N1S(=O)(=O)c1ccccc1F,-2.1% (inactive)
5,CCOc1ccccc1NC(=O)Cn1nnc(C(=O)Nc2ccc(C)cc2)c1N,-0.5% (inactive)
6,COc1ccc(OC)c(C2C(C#N)=C(N)Oc3cc(N)ccc32)c1 (centres undefined),-0.7% (inactive)
7,CN1CCN(C2=C(Cl)C(=O)N(C3CCCCC3)C2=O)CC1,-8% (inactive)
8,N#Cc1c(-c2ccccc2)nc(SCc2nc(N)nc(N3CCCCC3)n2)[nH]c1=O,9.2% (inactive)
9,CN(C)c1ccc(-c2nn3c(-c4ccccc4Cl)nnc3s2)cc1,63.8% (active)
10,COc1ccc(NC(=O)CSc2nnc(-c3ccccn3)n2N)cc1,-17.7% (inactive)
11,COc1ccc(Cl)c(Cn2c(NCC(C)O)nc3c2c(=O)n(C)c(=O)n3C)c1 (centres undefined),-9.9% (inactive)
12,Cc1ccc(S(=O)(=O)NCC(=O)N2CCCCC2)cc1,-15.4% (inactive)
13,COc1ccc(-c2cc(O)cc(O)c2)cc1,-7.5% (inactive)
14,COc1cccc2sc(NC(=O)c3ccc(S(=O)(=O)N4CCOCC4)cc3)nc12,2.8% (inactive)
15,CCN1CCN(c2ncc(C(=O)Nc3cc(Cl)ccc3OC)c3ccccc23)CC1,82.5% (active)
16,Cc1cc(=O)[nH]c(SCc2cc(=O)n3nc(C)sc3n2)n1,2.5% (inactive)
17,S=C1SCN(Cc2ccccn2)CN1Cc1ccco1,64.7% (active)
18,CCCCn1c(NC(=O)c2ccccc2)c(C#N)c2nc3ccccc3nc21,101% (active)
19,CC12C=CC3(O1)C(C(=O)N(c1cccnc1)C3C(=O)NC1CCCCC1)C2C(=O)Nc1ccccc1 (centres undefined),-6.3% (inactive)
20,O=C(c1cccs1)N(Cc1cccc(Cl)c1)C1CCS(=O)(=O)C1 (centres undefined),-4.1% (inactive)
21,O=S(=O)(Nc1cccc2ncccc12)c1cccs1,45.6% (inactive)
22,CCOc1ccc2noc3c2c1C(=O)c1ccccc1-3,29.3% (inactive)
23,O=C(NC1CCCCC1)C1CC(=O)N(c2ccc(Cl)cc2)C1 (centres undefined),-9.5% (inactive)
24,Cc1cc(C)c2nc(N)sc2c1,3.8% (inactive)
